# According to the supplement of paper PMC6555819:
# Legend:
# Assay in all cases: PBM binding z-score (relative to random genomic background probes); higher = stronger binding; sequences stand for … in GC…GCGATTGACAGCGTAGAATGAAGG
# [1] = tested on: PPARg:RXRa DBDmut IVT, anti-RXR (DBD mutation: RXRa K156A/R161A, NR concentration 270 nM, RXRa partner concentration 90 nM)
# Method in brief: (§1)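 On custom Agilent 4×180K arrays, double-stranded probes with 34-nt variable regions carried direct-repeat seeds, single-nucleotide variants, half-site ablations or random human genomic background. Ligand-free nuclear receptor dimers were applied for 1 h, and binding was read with antibodies against each partner (one per run). Binding z-scores come from regression-normalized fluorescence, with the random background probes as reference.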
# [2] = tested on: PPARg:RXRa IVT, anti-PPARg (NR concentration 270 nM, RXRa partner concentration 90 nM)
# Method in brief: as §1
# [3] = tested on: PPARg DBDmut:RXRa IVT, anti-PPARg (DBD mutation: PPARg1 K132A/R137A, NR concentration 270 nM, RXRa partner concentration 90 nM)
# Method in brief: as §1
# [4] = tested on: PPARg DBDmut IVT, anti-PPARg (DBD mutation: PPARg1 K132A/R137A, NR concentration 270 nM)
# Method in brief: as §1
# [5] = tested on: PPARg homodimer (NR concentration 180 nM)
# Method in brief: as §1
# [6] = tested on: PXR:RXRa (NR concentration 270 nM, RXRa partner concentration 90 nM)
# Method in brief: as §1
# [7] = tested on: PXR homodimer (NR concentration 270 nM)
# Method in brief: as §1
# [8] = tested on: RARa:RXR (NR concentration 270 nM, RXRa partner concentration 90 nM)
# Method in brief: as §1
# [9] = tested on: RARa homodimer (NR concentration 270 nM)
# Method in brief: as §1
# [10] = tested on: RARb:RXRa (NR concentration 270 nM, RXRa partner concentration 90 nM)
# Method in brief: as §1
# [11] = tested on: RARb homodimer (NR concentration 270 nM)
# Method in brief: as §1
# [12] = tested on: RARg:RXRa (NR concentration 270 nM, RXRa partner concentration 90 nM)
# Method in brief: as §1
# [13] = tested on: RARg homodimer (NR concentration 270 nM)
# Method in brief: as §1
# [14] = tested on: RXRa DBDmut IVT, anti-RXR (DBD mutation: RXRa K156A/R161A, NR concentration 90 nM)
# Method in brief: as §1
# [15] = tested on: RXRa homodimer (NR concentration 180 nM)
# Method in brief: as §1
# [16] = tested on: THRa:RXRa (NR concentration 90 nM, RXRa partner concentration 90 nM)
# Method in brief: as §1
# [17] = tested on: THRa homodimer (NR concentration 90 nM)
# Method in brief: as §1
# [18] = tested on: VDR homodimer (NR concentration 270 nM)
# Method in brief: as §1
Sequence,PBM binding z-score [1],PBM binding z-score [2],PBM binding z-score [3],PBM binding z-score [4],PBM binding z-score [5],PBM binding z-score [6],PBM binding z-score [7],PBM binding z-score [8],PBM binding z-score [9],PBM binding z-score [10],PBM binding z-score [11],PBM binding z-score [12],PBM binding z-score [13],PBM binding z-score [14],PBM binding z-score [15],PBM binding z-score [16],PBM binding z-score [17],PBM binding z-score [18]
AGAATGAGGTTATTTAGATCAGGGAATTGCGGTC,2.96,2.43,1.1,0.243,1.23,1.34,0.696,1.6,0.731,1.38,0.824,1.13,0.824,2.53,1.9,2.17,1.06,1.48
AGAACGAGGGCACGATGAGTTGATAGCAGAGTAG,3.75,3.91,0.853,0.0308,0.364,1.17,0.453,1.01,-0.256,2.32,1.22,2.18,2.42,1.77,1.57,2.03,0.236,1.66
ATCGAAAGATCGTGAGGTGAGTATACAGAAAGGC,-1.15,0.285,0.657,0.767,-0.197,-0.0729,-0.403,0.277,-0.457,0.133,-0.106,0.546,0.519,-0.575,0.649,1.73,0.91,-0.449
CGTCCAAGGTCAAAGGTCAGTTAAGAGATGACGG,3.55,5.71,1.21,-0.205,3.01,6.49,1.86,8.28,1.38,6.2,5.64,8.47,7.74,3.83,9.85,5.11,2.91,3.63
CGTCAAAGTTCAACTAAGGTAACGTTAAGCACGC,0.539,2.1,1.06,1.28,3.26,5.84,4.4,4.54,2.15,5.22,4.42,6.02,6.57,4.55,5.24,5.42,2.19,4.26
AGAATTAGGTTATACGTAGATCAGGGAAGAAAGT,6.81,4.61,1.46,1.36,1.25,0.291,0.914,0.687,0.896,0.776,0.51,0.538,0.552,0.428,0.592,0.759,0.539,0.454
GCGACTGGGGCATCAGCAGGTTACTATAACTTAA,4.13,3.05,-0.371,-0.562,-0.0326,-0.0216,-0.178,0.369,-0.337,0.825,0.782,0.807,0.379,0.136,0.331,0.816,0.104,0.0737
CCTACTGGGCCAAAGGTCATGGATTCCAATGCTC,5.34,6.68,-0.19,-0.578,2.93,5.44,0.496,6.58,0.489,4.92,4.97,6.18,5.26,0.383,6.66,3.73,1.02,1.54
CGTCCCAGGTCAGAGAGGTCAGTGAATGCCGAGT,1.78,2.54,-0.171,-0.892,3.01,5.38,10.2,4.83,0.426,4.48,4.89,5.03,5.73,1.72,4.33,4.24,2.92,4.31
ATCTCTTGGTAAAAGTTCAGTGAATCCCGAGGAT,-0.122,0.894,0.627,0.652,1.46,1.83,1.58,1.1,1.12,2.37,2.43,1.43,1.95,0.705,1.02,0.75,0.436,1.86
GCTATTAGTTGAAAGGGCAAGCGAATGATTCTCG,0.45,0.54,-0.251,0.055,1.28,0.469,0.0641,1.19,0.795,1.94,1.71,1.06,1.04,0.747,1.06,0.545,-0.289,0.401
AATACAGGGTCACTAGGCCACAGTAGGTACGAAT,4.65,6.73,4.31,2.11,3.96,3.36,0.57,4.14,1.37,4.27,3.36,5.36,4.87,2.86,5.56,3.38,1.32,2.95
CAGCCAAGGTCAGGGCCAGTATAGGAGGAACGTT,1.56,2.1,-0.336,-0.871,2.33,2.13,0.199,3.09,0.299,4.73,3.64,4.92,5.59,1.64,4,3.36,1.78,0.93
TTACCAAGGTGAAGGTCGTTGGTCCCTCTGTAGA,2.04,3.34,-0.723,-0.44,0.993,1.03,-0.26,1.49,-0.694,2.17,1.98,1.01,0.783,0.488,1.27,2.29,1.1,0.98
